SMILES strings stand for the structures. Among all 69,000 compounds or so, about 8,600 (12%) showed an effect of 50% or more. For the sample, strong results were picked, then their nearest neighbours and some compounds at random.

The subject of the assay is Plasmodium berghei. As to the kind of experiment: Screen against P. berghei liver stage (PbLuc), transformed with Luciferase, at 10uM. Type of assay: functional, HepG2. Conditions: tested at 10 uM.
For the compound `Clc1cccc2c1CCN(Cc1nc(CC3CC3)no1)C2`, the INHIBITION is 50.5%. With `O[C@H]1COCCN(Cc2cccc(C(F)(F)F)c2)C1`, the INHIBITION was determined as -4.82%. The value for `O=C(Nc1cccs1)NC(CCCO)c1ccccc1` (stereo unspecified) was 24.3%. Turning to `Cc1oc(-c2cccs2)nc1C(=O)N1CCCC1Cn1cccn1` (stereo unspecified), the INHIBITION was 36.1%.

As to `Fc1cnc(N2C[C@@H]3C[C@@H](c4nc(C5CC5)cs4)O[C@@H]3C2)nc1`, the INHIBITION worked out at 62.3%. As for `N#Cc1ccnc(N2CCN(C3CCOC3=O)CC2)c1` (stereo unspecified), the INHIBITION worked out at -33.1%.

Regarding `NC1CCN(C(=O)c2c(F)cccc2Br)CC1`, the INHIBITION is recorded as 28.7%.

As for `Cc1ccnc(NC(=O)c2[nH]nc(C(C)C)c2Br)c1`, the INHIBITION turned out to be 65%. As to `CNC(=O)c1nc2c(s1)CCN(C(=O)Cc1ccc(OC)cc1)CC2`, the INHIBITION is on record as 14.2%. As to `Cc1ccc(-n2c(O)cc(C)c(C#N)c2=O)c(C)c1`, the INHIBITION turned out to be -8.66%. Regarding `CN(Cc1ccncc1)C(=O)NCc1nnc2n1CCCCC2`, the INHIBITION was determined as -4.94%. The value for `NCC(=O)N1CCCC1c1n[nH]cc1-c1ccccc1F` (stereo unspecified) was 10.9%; that for `Cc1[nH]c2c(C)ccc(C)c2c1CC(=O)NC1CCCNC1=O` (stereo unspecified) was 35.7%; that for `COCC1CN(CC2CC2)Cc2nn(CC3CC3)cc21` (stereo unspecified) was 56.7%. On to `Cc1nn(CC(C)C)c(N(C)C)c1CNCc1cccnc1N(C)C`, for which the INHIBITION is 43.7%. As to `O=C1CO[C@H]2CCN(C(=O)c3ccc4c(c3)CCCC4)CC[C@@H]2N1`, the INHIBITION was found to be 16.675%. In the case of `CN1CCc2nc(C3CCCN(C(=O)CC4CCCCC4)C3)ncc2C1` (stereo unspecified), the INHIBITION is 27.8%.

As for `CSCC[C@H]1CN2CCC[C@H]2CN1Cc1coc2ccc(C)cc2c1=O`, the INHIBITION worked out at 43.6%. For the compound `COc1cc(Cl)ccc1C(=O)N1CCCC(n2nc(C)nc2C)C1` (stereo unspecified), the INHIBITION is on record as 19.4%.

Consider `Cc1cc(NC(=O)CN2CCc3c(nc(C(C)C)n3C)C2)on1`, for which the INHIBITION is listed as -21.2%. The result for `c1ccc(-n2cc(CNCC3CCCN3c3cccnn3)cn2)cc1` (stereo unspecified) reads 41.5%; that for `CCn1cnnc1CNC(=O)N1CCC(O)CC1`, 17.4%; that for `CC(NCc1cnc(C2CCC2)s1)c1ccc(-n2cncn2)cc1` (stereo unspecified), 61.4%.

Take `CCCc1nc(NCCCn2cccn2)c2c(n1)c(C)nn2CC`: the INHIBITION was 27.5%.

Take `CC(C)N1CCC(c2cccc(C(=O)N(C)C)n2)CC1`: the INHIBITION came to -7.66%. As for `COCCN1C[C@H]2CN(Cc3cccc(OC)c3)CCN2C1=O`, the INHIBITION is on record as 24.8%. With `Cc1ccc(N2CCN(c3ccccc3C)CC2C)nn1` (stereo unspecified), the INHIBITION amounted to 59.9%. The value for `COCCN1CCCc2sc(C(=O)NCC3CCCO3)nc21` (stereo unspecified) was -50.8%; that for `Cc1noc(C)c1CN1C[C@@H](NS(=O)(=O)N(C)C)[C@H](C(C)C)C1` was 24.3%. The result for `Cc1nn(CC(O)CN2CCc3ccccc3C2)c(=O)c2ccccc12` (stereo unspecified) reads 18.6%. For the compound `CC(C(=O)NCc1ccnc(N(C)C)c1)n1cccn1` (stereo unspecified), the INHIBITION came to 49.4%.

As for `CN(C)c1cc2c(nn1)CCN(C(=O)C1CCCc3ccccc31)C2` (stereo unspecified), the INHIBITION was found to be 5.03%. Regarding `CCOc1cc(C)nc(N2CCN(C(=O)c3cc[nH]n3)CC2)n1`, the INHIBITION was 40%. Consider `CN(CC(=O)N(C)C1CCCCC1)Cc1nc2ccccc2c(=O)[nH]1`, for which the INHIBITION came out at 44.7%. On to `CCCS(=O)(=O)N1CCN(CCOC)c2nc(C)ccc2C1`, for which the INHIBITION was 29.8%. In the case of `Cc1cnn(CCCNC(=O)CCC2CCCCN2C)c1` (stereo unspecified), the INHIBITION amounted to 35.1%. For the compound `CS(=O)(=O)c1ccc(NCc2ccccc2)cn1`, the INHIBITION is on record as 27.3%. For `O=C(c1ccno1)N1CCO[C@@H]2CC(COCc3ccccn3)C[C@H]21` (stereo partly specified), the INHIBITION is on record as 8.6%.

For `Cc1ccc(CN2CCOCS2(=O)=O)cc1F`, the INHIBITION is given as 38%. Consider `Cc1nc(CCNC(=O)Nc2cc(C(F)(F)F)c[nH]c2=O)cs1`, for which the INHIBITION was determined as 19.7%.

For `CCc1nnc(CN(C)c2nc(C(C)C)nc3c2cnn3C)o1`, the INHIBITION was 53.5%. The result for `CS(=O)(=O)N1CCCC12CCCN(C(=O)c1ccnnc1)C2` (stereo unspecified) reads 26.4%; that for `CC(C)CN1CC(C(=O)NCc2ccnc(-n3cccn3)c2)CC1=O` (stereo unspecified), 27.357%; that for `CCOCC1CN(Cc2ccc(OC)cc2)Cc2nn(C)cc21` (stereo unspecified), 30.7%. The value for `CCCc1nnc2sc(CC3CN(Cc4ccccc4)CCO3)nn12` (stereo unspecified) was 59.2%; that for `Cc1cc(C)n(CC(C)NCc2nc(-c3cccnc3)no2)n1` (stereo unspecified) was 45.9%; that for `CCCc1n[nH]c(C2CN(CCC(F)(F)F)CCO2)n1` (stereo unspecified) was 29.7%. For `COc1cccc(OC)c1CN1CC(=O)N(c2ccc(C)cc2)CC1C` (stereo unspecified), the INHIBITION stood at 76.8%. On to `CNC(=O)[C@@H]1COC[C@H]2CN(C(=O)c3ccc(C)c(C)c3)C[C@H]21`, for which the INHIBITION came to 51.2%.

Consider `CCn1nc(C)cc1C(=O)N1C[C@@H]2C[C@@H](c3nc(C)cs3)O[C@@H]2C1`, for which the INHIBITION came out at 15.6%. With `CNC(=O)[C@@H]1[C@@H](OC(=O)Nc2ccccc2)C(=O)N(C)C12CCNCC2`, the INHIBITION turned out to be 35.8%. `Cc1cnn(CCNCc2nc(CNC(=O)c3ccccc3)no2)c1`: the INHIBITION is recorded as 7.08%. The result for `COCc1nc2cc(NCc3cc[nH]n3)ccc2o1` reads 67.1%; that for `Cc1cnn(CCNCc2nc(-c3ccsc3)oc2C)c1`, 47.4%. Take `Cc1nc[nH]c1C(=O)N1CCCC2(CN(C)C(=O)O2)C1` (stereo unspecified): the INHIBITION came to 3.69%. `Cc1cc(C)nc(C2CCN(C(=O)c3cnco3)C2)n1` (stereo unspecified): the INHIBITION stood at -8.12%. Turning to `O=C(Cc1ccsc1)NCC1OCCc2cn(CC3CC3)nc21` (stereo unspecified), the INHIBITION was found to be -46.6%. As for `C[C@@H]1CN(C2(C(=O)N3CCOCC3)Cc3ccccc3C2)C[C@H](C)O1`, the INHIBITION stood at 21%. The value for `CN(Cc1ccc2c(c1)OCCO2)c1ncc(S(N)(=O)=O)s1` was 54.4%; that for `Cc1cnc2c(c1NCc1ccc3c(c1)OCO3)c(=O)n(C)c(=O)n2C` was 73.3%. On to `Cc1nn(C)c(C)c1C1CCCN1C(=O)c1ccc(C(N)=O)cn1` (stereo unspecified), for which the INHIBITION is 9.555%. As for `O[C@]1(c2ccccn2)CC[C@@H]2CN(Cc3cccc4ncccc34)C[C@@H]21`, the INHIBITION was 27.9%. The result for `CCC1CNCc2cc3c(C)ccc(C)c3nc2O1` (stereo unspecified) reads 21.7%; that for `O=C(CCOc1ccccc1F)N1CCCC(n2cncn2)C1` (stereo unspecified), 36.065%. With `COCCC(=O)N1C[C@H]2CN(Cc3cccc(C)c3)C(=O)[C@H]2C1`, the INHIBITION is recorded as 14.9%.

Consider `Cc1nnsc1CN1C[C@H]2CC[C@@H](C1)N(Cc1ccccc1)C2`, for which the INHIBITION is 60%. The result for `Cc1ccc(C(=O)N2C[C@@H]3COC[C@]3(COc3cccnc3)C2)cn1` reads 23.9%; that for `Cc1ccc(OCCC(=O)N(C)CC(=O)Nc2cc(C)on2)c(C)c1`, 52.2%. Turning to `CN(Cc1ccccc1)C(=O)c1nc(S(C)(=O)=O)n2ccccc12`, the INHIBITION was 52%. Regarding `CCn1ncc(C(=O)NCc2ccc(C)c(OC)c2)c1C(F)(F)F`, the INHIBITION is listed as 46.7%. Consider `Cn1cc(CN2CCC(c3ccncc3)CC2)cn1`, for which the INHIBITION amounted to 23.35%.

(Values after ChEMBL document CHEMBL4513216, “Probing the Open Global Health Chemical Diversity Library for Multistage-Active Starting Points for Next-Generation Antimalarials” (ACS Infect Dis, 2020).)
